Screening results: PubChem, National Center for Advancing Translational Sciences (NCATS)
Most compounds without a hit are left out; they make up all but 19% or so of the library.
IL-1B inflam inh: blocks inflammasome-driven IL-1 beta release. 360,000 compounds, 4.7% hits. THP-1 LPS/ATP IL-1B secretion, AlphaLISA, 16 h; active compounds read low. activity change, % at 57.5 µM; in the data active = activity change below about -50%; inconclusive = mostly about -30% to -49%; also: % is scaled to controls: 0 for no effect and ±100 for the full control effect
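THP-1 cells pretreated 1 hr with compounds (up to 57.5 uM final), then stimulated with LPS (250 ng/mL final) plus ATP (1.25 mM final); secreted IL-1B measured by AlphaLISA after 16 hr, decreased signal indicating inhibition.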
ASM inhibitor: inhibitors of human secretory acid sphingomyelinase. P17405. placental ASM, HMU-PC fluorogenic substrate, 60 min. Potency, µM (titrated, usually from 57.5 µM), without a hit: top-dose activity change, negative = inhibition, usual class: inhibitors. 340,000 compounds, 0.006% hits. AID 504937; also: potency is read from the fitted curve at half-maximal effect
Target sequence (P17405 47-631 limits assumed): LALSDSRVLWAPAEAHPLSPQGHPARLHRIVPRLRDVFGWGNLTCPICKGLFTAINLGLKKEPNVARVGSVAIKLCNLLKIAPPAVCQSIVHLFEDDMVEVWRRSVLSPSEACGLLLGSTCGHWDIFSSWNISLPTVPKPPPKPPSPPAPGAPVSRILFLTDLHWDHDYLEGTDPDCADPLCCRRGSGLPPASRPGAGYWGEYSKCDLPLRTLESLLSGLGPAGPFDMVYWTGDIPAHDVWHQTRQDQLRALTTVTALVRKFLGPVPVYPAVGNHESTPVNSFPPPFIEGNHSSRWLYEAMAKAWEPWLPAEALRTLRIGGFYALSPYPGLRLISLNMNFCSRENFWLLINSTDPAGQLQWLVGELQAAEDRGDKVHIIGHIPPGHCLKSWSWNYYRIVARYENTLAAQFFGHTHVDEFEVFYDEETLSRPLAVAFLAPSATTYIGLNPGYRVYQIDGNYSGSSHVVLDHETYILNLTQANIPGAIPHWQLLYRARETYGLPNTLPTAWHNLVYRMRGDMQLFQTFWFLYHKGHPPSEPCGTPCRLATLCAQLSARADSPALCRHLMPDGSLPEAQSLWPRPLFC
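Fluorescence read-out (Ex 386 nm, Em 447 nm) after stopping the reaction at pH 10. Enzyme: ASM from human placenta; substrate HMU-PC0, 9 uM final; 60 min, 37 °C. Compound preincubation 10 min, ambient temperature.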
DT40 TDP1 no CPT: qHTS for Inhibitors of human tyrosyl-DNA phosphodiesterase 1 (TDP1): qHTS in cells in absence of CPT; DT40 Tdp1-/- hTDP1 cells, no CPT, ATP luminescence, 48 h; Potency, µM (series often up to 46.2 µM), for inactives: at the highest dose activity change, negative = growth inhibition, actives largely listed as inhibitors; 420,000 compounds, 15% hits; also: potency is read from the fitted curve at half-maximal effect; % is scaled to controls: 0 for no effect and ±100 for the full control effect; nearly all actives have a fitted effect of over 55% in size
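No-CPT arm: Tdp1-/-;hTDP1 DT40 cells (400/well) plus compounds, incubated ≥48 hr at 37 °C. Readout CellTiter-Glo luminescence.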
TDP1 cell CPT: growth inhibition of DT40 Tdp1-/-;hTDP1 cells with camptothecin (screen for TDP1 inhibitors); chicken DT40 Tdp1-/-;hTDP1 cells + 20 nM CPT, ATP luminescence, 48 h; Potency, µM (titrated, usually from 46.2 µM), inactives show at the highest dose activity change, negative = growth inhibition, actives largely listed as inhibitors; 420,000 compounds, 12% hits; AID 686979; also: potency is read from the fitted curve at half-maximal effect; % is scaled to controls: 0 for no effect and ±100 for the full control effect; nearly all actives have a fitted effect of over 55% in size
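Chicken DT40 Tdp1-/- cells complemented with human TDP1, 400 cells/well, exposed to compounds plus 20 nM camptothecin for at least 48 h at 37 C; viability read as ATP content by CellTiter-Glo luminescence.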
HepG2 viability: counter-screen for TGF-b inhibitors: cytotoxicity in HepG2 cells; 410,000 compounds, 0.76% hits; HepG2 CAGA-GFP viability, ATP luminescence, 18 h; Potency, µM (highest dose often 46.1 µM), for the others: at the highest dose activity change, negative = cytotoxicity, usual class: cytotoxic; AID 588856; also: potency is read from the fitted curve at half-maximal effect
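CellTiter-Glo luminescence gave cytotoxicity after 18 hours at 37 degrees C. The cells were HepG2 CAGA-GFP in 1% FBS DMEM, stimulated with 500 pg/mL TGF-beta after compound addition. %Activity was normalised to no-cell wells (complete cell-killing) and DMSO (no toxicity), and curves were fitted and classified.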
TGFb SMAD3 inh: blocks TGF-b signaling; HepG2 CAGA-GFP TGF-b/SMAD3 reporter, GFP fluorescence, 18 h; TGF-beta stimulated, 500 pg/mL final; Potency, µM (highest dose often 46.1 µM), without a hit: top-dose activity, negative = inhibition, most hits filed as inhibitors; AID 588855; 410,000 compounds, 1.2% hits; also: potency is read from the fitted curve at half-maximal effect; % is scaled to controls: 0 for no effect and ±100 for the full control effect; nearly all actives have a fitted effect of over 65% in size
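HEPG2 CAGA-GFP reporter cells (1000/well, DMEM with 1% FBS) received compounds, then recombinant TGF-beta at 500 pg/mL final for 18 hours at 37 degrees C. Per-cell GFP summed per well was normalised to unstimulated and stimulated DMSO controls before curve fitting.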
* marks the source's active call; other numbers are inactive results; i = inactive; ? = inconclusive; / = no result shown; [ ] = remark or other dose. Unless noted, calls follow the shape of the dose curve; as a rule, active = well fitted curve in the direction sought with a large enough effect; inconclusive = small, poorly fitted or top-dose-only effect, or another doubt; inactive = no such curve, though single readings can be large; an effect the other way counts as inactive or inconclusive.

SMILES	IL-1B inflam inh	ASM inhibitor	DT40 TDP1 no CPT	TDP1 cell CPT	HepG2 viability	TGFb SMAD3 inh
COc1ccc(-c2cc(C)no2)cc1S(=O)(=O)NCCCN1CCN(c2ccccc2)CC1	-9	-1%	23µM*	?	-39%	?
O=C(c1ccc(CS(=O)c2ccccc2Cl)o1)N1CCN(c2ccccc2)CC1 (stereo unspecified)	142	-2%	0.52µM*	0.82µM*	-7%	?
CCNC(=O)CC1C(=O)N(c2ccccc2)C(=O)N1CCc1ccc(OC)cc1 (stereo unspecified)	14	3%	-8%	?	-19%	-3%
O=C(O)CC/C(=N/Nc1ncc(C(F)(F)F)cc1Cl)C(=O)O	30	2%	3%	-5%	4%	-1%
CCN1CCN(c2ccc(S(=O)(=O)N3CCCCC3)cc2NC(=O)/C=C/c2cc(OC)ccc2OC)CC1	-98*	118%	?	16µM*	-1%	-20%
CCN(CC)S(=O)(=O)c1ccc(C)c(NC(=O)Cc2ccc(S(=O)(=O)N3CCOCC3)s2)c1	3	/	21µM*	?	-106%	2%
O=C(CC1C(=O)NCCN1C(=O)Nc1ccc(Cl)cc1)Nc1ccc(F)cc1 (stereo unspecified)	-64*	?	-21%	-29%	-37%	?
COc1ccc(C2=Nc3ccccc3NC(=O)C2N(CCc2cc(OC)cc(OC)c2)C(C)=O)cc1 (stereo unspecified)	?	/	?	23µM*	-5%	-21%
Cc1ccc(-n2nc(C)c3c(C(=O)NCc4ccc(F)cc4)cc(C)nc32)cc1	/	/	?	-4%	-4%	0%
CN(C)n1cccc1/C=C(\C#N)S(=O)(=O)c1ccc(Cl)cc1	-3	-8%	?	-8%	-32%	?
CC1=CC(C)(C)N=C(Nc2ccc(C)cc2)S1	-65*	3%	?	?	-46%	0%
Cc1ccc(NCCC(=O)c2cccc([N+](=O)[O-])c2)c(C)c1	-16	-7%	10µM*	8.2µM*	-40%	?
Cc1ccsc1C(=O)Nc1ccc(F)c([N+](=O)[O-])c1	?	0%	?	-8%	-1%	0%
CCOc1cc(C(=O)Nc2ccc3nc(Nc4cccc(Cl)c4)cc(C)c3c2)cc(OCC)c1OCC	/	/	6.5µM*	4.6µM*	-16%	-8%
CCOC(=O)c1sc(NC(=O)c2ccc(C)o2)nc1C	25	0%	?	?	5µM*	?
CN(C)c1nc(N(C)C)nc(N(C#N)CN2C(=O)c3ccccc3S2(=O)=O)n1	10	-2%	-5%	2%	5%	0%
CC1(C)CC(=O)c2c(O)cc(OCC(=O)Nc3ccc(CCO)cc3)cc2O1	-13	2%	21µM*	15µM*	-2%	-2%
O=C(COc1ccc(F)cc1)Nc1ccc2nc(SCC(=O)N3CCCC3)sc2c1	/	/	23µM*	12µM*	-21%	0%
CCCn1c(=N)c(C(=O)NC2CCCC2)cc2c(=O)n3cccc(C)c3nc21	-21	i	12µM*	?	0%	-14%
CC(C)OCCCNC(=O)c1cc2c(-c3ccc(Cl)cc3)nn(C)c2s1	/	/	21µM*	?	-18%	-25%
COc1ccccc1CN1CCOc2ccc(CN3CCC(Oc4cccnc4)CC3)cc2C1	/	/	?	-2%[9.04 µM]	/	/
CC(=O)Nc1ccc(N(C(=O)c2ccccn2)C(C(=O)NC2CCCCC2)c2ccc(F)cc2)cc1 (stereo unspecified)	12	1%	-4%	1%	1%	4%
CCN1CCN(c2cc(C)c3cc(NC(=O)Cc4ccccc4OC)ccc3n2)CC1	9	108%	-11%	9%	-29%	3%
CC(C)(C)C(=O)Nc1ccc(-c2nnc3n2CCCCC3)cc1	12	0%	4%	-3%	-11%	-2%
COC(=O)c1sc2nc(CSc3nc4ccc(C)cc4[nH]3)[nH]c(=O)c2c1C	27	4%	-24%	?	-24%	4%
SMILES	IL-1B inflam inh	ASM inhibitor	DT40 TDP1 no CPT	TDP1 cell CPT	HepG2 viability	TGFb SMAD3 inh
CCSc1nc2c([nH]c3ccccc32)c(=O)n1-c1ccc(F)cc1	/	/	?	21µM*	-29%	-1%
Cc1ccc(-n2nnnc2SC(C)C(=O)NCC(=O)Nc2ccc(F)c(F)c2F)c(C)c1 (stereo unspecified)	?	-1%	15µM*	18µM*	15%	-25%
C=CCNC(=S)Nc1ccc(N2CCOCC2)c(S(=O)(=O)Nc2ccccc2Cl)c1	14	-3%	?	?	-15%	5%
CN(C)c1ccc(NS(=O)(=O)c2cccc(Cl)c2)cc1	-9	0%	10µM*	-16%	-40%	-1%
CCOC(=O)c1ccc(NC(=O)CSc2nc3cc4ccccc4cc3[nH]2)cc1	/	/	18µM*	23µM*	-36%	-17%
CCCn1c(C(CO)Nc2nc(C)cs2)nc2ccccc21 (stereo unspecified)	8	5%	-16%	5%	17%	?
O=C(N/N=C/c1c(F)c(F)c(F)c(F)c1F)c1ccc(Cn2cc(Br)cn2)o1	-98*	-14%	15µM*	16µM*	-17%	-4%
CCOc1ccc(N2CC(c3nc(-c4cc(OC)c(OC)c(OC)c4)no3)CC2=O)cc1 (stereo unspecified)	/	/	26µM*	?	-30%	-32%
Cc1cccc(C)c1OCC(=O)Nc1c(C(=O)c2ccc(Br)cc2)oc2ccccc12	/	/	?	-6%	1%	2%
CN(CC(=O)Nc1ccc(Cl)c(C(F)(F)F)c1)C(=O)CCCc1nc2ccccc2c(=O)[nH]1	5	-6%	12µM*	12µM*	0%	-4%
C=CC[C@@H](CC(=O)N(CCO)Cc1ccccc1)C(=O)N[C@H](COC(=O)[C@@H](CC=C)CC(=O)OC(C)(C)C)Cc1c[nH]c2ccccc12	-56*	-8%	23µM*	18µM*	-43%	13µM*
O=C(c1cc(=O)[nH]c2ccccc12)N1CCN(Cc2ccc3c(c2)OCO3)CC1	1	2%	-5%	-8%	8%	-13%
COc1ccc(S(=O)(=O)CCC(=O)N2CCN(c3ccc([N+](=O)[O-])cc3)CC2)cc1	?	-10%	3.7µM*	10µM*	-23%	?
CCCn1c2ccccc2c2cnn(CC(=O)NCCc3ccc(OC)cc3OC)c(=O)c21	/	/	?	?	-3%	?
CCCCNC(=O)c1ccc2c(c1)N(Cc1ccc(F)cc1)C(=O)c1ccccc1S2=O (stereo unspecified)	/	/	18µM*	23µM*	-5%	0%
COC(=O)CNC(c1ccccc1)c1cc(Br)ccc1NC(=O)c1ccccc1 (stereo unspecified)	/	/	?	21µM*	-53%	?
O=S(=O)(c1ccccc1)c1nnn2c1nc(NC1CCCCC1)c1sccc12	/	/	-6%	-18%	3%	22%
